Here are results for three compounds from ChEMBL document CHEMBL2218924, “A broad activity screen in support of a chemogenomic map for kinase signalling research and drug discovery” (Biochem J, 2013).

In test [1] the target is T1, Serine/threonine-protein kinase 17A (Homo sapiens) (UniProt Q9UEE5).
T1 sequence (whole entry): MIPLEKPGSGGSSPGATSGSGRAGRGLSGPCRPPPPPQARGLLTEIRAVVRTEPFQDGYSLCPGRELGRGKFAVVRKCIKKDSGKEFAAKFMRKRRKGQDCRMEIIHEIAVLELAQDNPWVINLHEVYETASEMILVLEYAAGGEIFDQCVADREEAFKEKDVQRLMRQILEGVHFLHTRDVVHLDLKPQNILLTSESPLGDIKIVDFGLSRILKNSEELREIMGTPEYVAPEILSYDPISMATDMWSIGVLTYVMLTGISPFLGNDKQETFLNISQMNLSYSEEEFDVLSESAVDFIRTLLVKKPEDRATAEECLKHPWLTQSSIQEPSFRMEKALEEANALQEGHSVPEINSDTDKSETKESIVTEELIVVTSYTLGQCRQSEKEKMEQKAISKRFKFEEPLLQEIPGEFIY
The settings on record: at 10 µM.

Test [2] has as its target T2, Dual specificity tyrosine-phosphorylation-regulated kinase 2 (Homo sapiens) (UniProt Q92630).
T2 sequence (whole entry): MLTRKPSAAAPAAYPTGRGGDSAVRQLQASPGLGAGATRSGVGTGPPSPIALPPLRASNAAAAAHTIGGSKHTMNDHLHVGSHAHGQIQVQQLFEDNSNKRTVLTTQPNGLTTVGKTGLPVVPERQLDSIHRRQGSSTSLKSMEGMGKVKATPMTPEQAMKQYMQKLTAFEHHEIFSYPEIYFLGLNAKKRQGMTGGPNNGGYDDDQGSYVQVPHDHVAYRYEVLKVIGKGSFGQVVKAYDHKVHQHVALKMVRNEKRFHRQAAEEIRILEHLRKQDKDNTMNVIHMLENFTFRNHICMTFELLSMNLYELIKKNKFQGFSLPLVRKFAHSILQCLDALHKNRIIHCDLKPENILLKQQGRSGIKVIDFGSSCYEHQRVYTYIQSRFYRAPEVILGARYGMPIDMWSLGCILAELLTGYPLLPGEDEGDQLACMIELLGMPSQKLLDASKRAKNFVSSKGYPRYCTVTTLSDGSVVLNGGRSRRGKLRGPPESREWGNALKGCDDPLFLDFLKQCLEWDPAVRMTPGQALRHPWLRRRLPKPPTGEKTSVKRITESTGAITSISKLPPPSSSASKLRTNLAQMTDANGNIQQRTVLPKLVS
The conditions noted are these: at 1 µM.

Test [3] has as its target T2, Dual specificity tyrosine-phosphorylation-regulated kinase 2 (Homo sapiens). The settings on record: at 10 µM.
The target of test [4] is Epidermal growth factor receptor (Homo sapiens) (UniProt P00533). The conditions noted are these: at 1 µM.
Sequence of Epidermal growth factor receptor (Homo sapiens) (P00533 whole entry): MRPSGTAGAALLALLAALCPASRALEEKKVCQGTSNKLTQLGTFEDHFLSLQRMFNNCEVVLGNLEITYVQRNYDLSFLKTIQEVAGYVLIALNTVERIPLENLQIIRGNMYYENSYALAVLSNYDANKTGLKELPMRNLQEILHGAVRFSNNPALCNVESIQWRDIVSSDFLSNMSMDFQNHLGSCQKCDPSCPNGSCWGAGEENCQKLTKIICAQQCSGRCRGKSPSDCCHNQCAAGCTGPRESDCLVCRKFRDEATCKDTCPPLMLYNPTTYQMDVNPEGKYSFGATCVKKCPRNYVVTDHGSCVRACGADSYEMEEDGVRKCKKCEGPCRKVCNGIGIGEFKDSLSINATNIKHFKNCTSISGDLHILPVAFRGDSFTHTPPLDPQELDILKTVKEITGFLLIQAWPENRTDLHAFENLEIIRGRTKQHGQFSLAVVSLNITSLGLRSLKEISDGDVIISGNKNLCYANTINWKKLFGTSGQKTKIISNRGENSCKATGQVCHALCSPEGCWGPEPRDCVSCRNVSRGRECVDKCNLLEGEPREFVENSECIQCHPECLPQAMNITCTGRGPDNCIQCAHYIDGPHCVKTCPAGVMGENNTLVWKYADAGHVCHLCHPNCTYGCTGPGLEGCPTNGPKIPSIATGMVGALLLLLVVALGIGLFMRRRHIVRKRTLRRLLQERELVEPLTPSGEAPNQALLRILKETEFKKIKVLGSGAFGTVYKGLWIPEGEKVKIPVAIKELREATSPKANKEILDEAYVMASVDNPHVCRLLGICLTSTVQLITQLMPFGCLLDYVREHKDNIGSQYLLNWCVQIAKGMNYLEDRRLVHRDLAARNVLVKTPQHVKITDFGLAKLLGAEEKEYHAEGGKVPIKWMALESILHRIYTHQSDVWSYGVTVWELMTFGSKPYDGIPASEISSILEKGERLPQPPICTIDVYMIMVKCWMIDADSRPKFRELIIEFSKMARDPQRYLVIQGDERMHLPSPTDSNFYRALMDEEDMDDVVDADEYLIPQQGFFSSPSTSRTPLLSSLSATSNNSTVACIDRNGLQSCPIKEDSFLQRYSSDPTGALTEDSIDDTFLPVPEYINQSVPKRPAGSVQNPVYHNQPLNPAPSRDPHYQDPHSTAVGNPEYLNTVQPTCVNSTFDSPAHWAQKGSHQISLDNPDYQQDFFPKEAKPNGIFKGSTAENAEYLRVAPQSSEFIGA
Test [5] shares this target. The settings on record: at 10 µM.
The target of test [6] is T3, Ephrin type-A receptor 1 (Homo sapiens) (UniProt P21709).
T3 sequence (whole entry): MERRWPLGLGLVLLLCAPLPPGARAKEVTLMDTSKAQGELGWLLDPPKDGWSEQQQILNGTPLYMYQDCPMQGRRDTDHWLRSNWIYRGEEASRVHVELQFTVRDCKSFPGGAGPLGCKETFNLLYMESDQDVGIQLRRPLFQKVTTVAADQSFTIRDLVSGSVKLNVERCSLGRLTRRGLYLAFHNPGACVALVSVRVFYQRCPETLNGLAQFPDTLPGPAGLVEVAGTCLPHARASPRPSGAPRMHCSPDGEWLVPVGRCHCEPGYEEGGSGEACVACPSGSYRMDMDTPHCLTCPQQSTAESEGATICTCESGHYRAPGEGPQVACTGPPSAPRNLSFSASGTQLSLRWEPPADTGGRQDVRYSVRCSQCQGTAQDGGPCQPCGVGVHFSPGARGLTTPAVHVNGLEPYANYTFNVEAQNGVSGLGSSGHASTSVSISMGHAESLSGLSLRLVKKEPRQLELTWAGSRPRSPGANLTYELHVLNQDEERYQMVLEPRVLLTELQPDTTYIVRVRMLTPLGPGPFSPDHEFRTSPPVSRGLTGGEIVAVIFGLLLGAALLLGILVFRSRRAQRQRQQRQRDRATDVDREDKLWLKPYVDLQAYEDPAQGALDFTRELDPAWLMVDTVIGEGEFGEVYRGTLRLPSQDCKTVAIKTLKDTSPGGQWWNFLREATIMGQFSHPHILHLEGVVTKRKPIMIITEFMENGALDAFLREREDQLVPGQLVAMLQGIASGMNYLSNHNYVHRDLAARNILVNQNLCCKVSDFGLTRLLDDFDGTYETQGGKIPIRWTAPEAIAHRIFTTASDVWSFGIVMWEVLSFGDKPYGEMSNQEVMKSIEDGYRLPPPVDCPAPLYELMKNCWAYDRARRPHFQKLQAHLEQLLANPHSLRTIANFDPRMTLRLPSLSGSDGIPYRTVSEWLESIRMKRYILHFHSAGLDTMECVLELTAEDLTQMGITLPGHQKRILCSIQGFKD
The settings on record: at 1 µM.

Test [7] deals with T3, Ephrin type-A receptor 1 (Homo sapiens). The conditions noted are these: at 10 µM.
Test [8] has as its target Ephrin type-A receptor 2 (Homo sapiens) (UniProt P29317). The settings on record: at 1 µM.
Test [9] has the same target. The settings on record: at 10 µM.
The target of test [10] is T4, Ephrin type-A receptor 3 (Homo sapiens) (UniProt P29320).
T4 sequence (whole entry): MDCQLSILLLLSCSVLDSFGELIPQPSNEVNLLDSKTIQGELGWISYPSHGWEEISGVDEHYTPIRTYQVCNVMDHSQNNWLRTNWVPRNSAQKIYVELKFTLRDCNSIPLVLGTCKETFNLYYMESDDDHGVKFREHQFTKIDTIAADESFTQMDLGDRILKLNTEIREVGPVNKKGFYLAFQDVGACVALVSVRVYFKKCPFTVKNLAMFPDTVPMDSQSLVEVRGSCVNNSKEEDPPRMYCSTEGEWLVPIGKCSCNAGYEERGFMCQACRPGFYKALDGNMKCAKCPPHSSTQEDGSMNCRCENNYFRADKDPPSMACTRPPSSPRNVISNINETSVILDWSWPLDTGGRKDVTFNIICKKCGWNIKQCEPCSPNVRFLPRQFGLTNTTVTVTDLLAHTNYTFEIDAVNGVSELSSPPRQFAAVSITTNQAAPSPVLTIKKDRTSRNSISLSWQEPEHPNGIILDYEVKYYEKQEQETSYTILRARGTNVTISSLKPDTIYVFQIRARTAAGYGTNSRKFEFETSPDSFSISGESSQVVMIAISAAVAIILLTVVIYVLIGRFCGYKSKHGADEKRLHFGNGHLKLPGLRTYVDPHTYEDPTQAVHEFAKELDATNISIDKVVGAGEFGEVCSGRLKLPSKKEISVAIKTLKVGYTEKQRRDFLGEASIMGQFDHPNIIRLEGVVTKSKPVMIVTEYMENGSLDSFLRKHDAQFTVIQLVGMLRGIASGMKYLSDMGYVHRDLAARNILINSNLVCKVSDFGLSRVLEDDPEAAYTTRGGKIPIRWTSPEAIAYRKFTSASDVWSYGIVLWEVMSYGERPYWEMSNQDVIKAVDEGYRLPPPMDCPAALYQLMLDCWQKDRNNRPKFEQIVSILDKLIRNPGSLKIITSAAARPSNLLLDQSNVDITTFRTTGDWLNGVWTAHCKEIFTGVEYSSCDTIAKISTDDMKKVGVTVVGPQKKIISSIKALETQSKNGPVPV
The settings on record: at 1 µM.

Test [11] addresses T4, Ephrin type-A receptor 3 (Homo sapiens). The settings on record: at 10 µM.
Test [12] has as its target Ephrin type-A receptor 4 (Homo sapiens) (UniProt P54764). The conditions noted are these: at 1 µM.
The target is the same in test [13]. The settings on record: at 10 µM.
Test [14] deals with Ephrin type-A receptor 5 (Homo sapiens) (UniProt P54756). The conditions noted are these: at 1 µM.
Test [15] has the same target. The conditions noted are these: at 10 µM.
Test [16] deals with Ephrin type-A receptor 7 (Homo sapiens) (UniProt Q15375). The conditions noted are these: at 1 µM.
Sequence of Ephrin type-A receptor 7 (Homo sapiens) (Q15375 28-998 limits assumed): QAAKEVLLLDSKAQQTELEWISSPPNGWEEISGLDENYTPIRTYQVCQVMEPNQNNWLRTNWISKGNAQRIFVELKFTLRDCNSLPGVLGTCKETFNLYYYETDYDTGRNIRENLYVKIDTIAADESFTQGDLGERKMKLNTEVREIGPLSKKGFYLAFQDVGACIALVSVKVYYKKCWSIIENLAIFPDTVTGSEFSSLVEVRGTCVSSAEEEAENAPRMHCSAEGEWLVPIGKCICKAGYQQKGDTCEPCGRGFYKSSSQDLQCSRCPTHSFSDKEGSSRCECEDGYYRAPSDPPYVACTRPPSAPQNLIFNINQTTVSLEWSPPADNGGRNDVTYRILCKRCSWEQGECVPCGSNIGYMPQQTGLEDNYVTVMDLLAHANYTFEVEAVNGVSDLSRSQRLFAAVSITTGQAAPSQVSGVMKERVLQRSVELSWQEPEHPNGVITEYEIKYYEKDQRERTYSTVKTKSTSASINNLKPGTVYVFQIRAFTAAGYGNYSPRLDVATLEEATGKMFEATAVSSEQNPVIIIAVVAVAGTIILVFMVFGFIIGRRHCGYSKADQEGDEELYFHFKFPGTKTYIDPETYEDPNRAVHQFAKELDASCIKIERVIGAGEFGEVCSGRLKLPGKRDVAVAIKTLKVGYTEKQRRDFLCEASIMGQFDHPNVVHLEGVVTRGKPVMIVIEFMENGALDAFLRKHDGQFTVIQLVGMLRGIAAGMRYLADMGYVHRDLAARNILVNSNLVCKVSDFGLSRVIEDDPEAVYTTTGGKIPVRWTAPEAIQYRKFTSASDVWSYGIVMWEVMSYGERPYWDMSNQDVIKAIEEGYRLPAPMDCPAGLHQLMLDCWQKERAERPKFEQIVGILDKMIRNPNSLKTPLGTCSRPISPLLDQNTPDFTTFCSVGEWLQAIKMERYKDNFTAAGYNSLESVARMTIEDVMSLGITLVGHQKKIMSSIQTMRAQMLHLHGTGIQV
The target is the same in test [17]. The conditions noted are these: at 10 µM.
The target of test [18] is T5, Ephrin type-A receptor 8 (Homo sapiens) (UniProt P29322).
T5 sequence (whole entry): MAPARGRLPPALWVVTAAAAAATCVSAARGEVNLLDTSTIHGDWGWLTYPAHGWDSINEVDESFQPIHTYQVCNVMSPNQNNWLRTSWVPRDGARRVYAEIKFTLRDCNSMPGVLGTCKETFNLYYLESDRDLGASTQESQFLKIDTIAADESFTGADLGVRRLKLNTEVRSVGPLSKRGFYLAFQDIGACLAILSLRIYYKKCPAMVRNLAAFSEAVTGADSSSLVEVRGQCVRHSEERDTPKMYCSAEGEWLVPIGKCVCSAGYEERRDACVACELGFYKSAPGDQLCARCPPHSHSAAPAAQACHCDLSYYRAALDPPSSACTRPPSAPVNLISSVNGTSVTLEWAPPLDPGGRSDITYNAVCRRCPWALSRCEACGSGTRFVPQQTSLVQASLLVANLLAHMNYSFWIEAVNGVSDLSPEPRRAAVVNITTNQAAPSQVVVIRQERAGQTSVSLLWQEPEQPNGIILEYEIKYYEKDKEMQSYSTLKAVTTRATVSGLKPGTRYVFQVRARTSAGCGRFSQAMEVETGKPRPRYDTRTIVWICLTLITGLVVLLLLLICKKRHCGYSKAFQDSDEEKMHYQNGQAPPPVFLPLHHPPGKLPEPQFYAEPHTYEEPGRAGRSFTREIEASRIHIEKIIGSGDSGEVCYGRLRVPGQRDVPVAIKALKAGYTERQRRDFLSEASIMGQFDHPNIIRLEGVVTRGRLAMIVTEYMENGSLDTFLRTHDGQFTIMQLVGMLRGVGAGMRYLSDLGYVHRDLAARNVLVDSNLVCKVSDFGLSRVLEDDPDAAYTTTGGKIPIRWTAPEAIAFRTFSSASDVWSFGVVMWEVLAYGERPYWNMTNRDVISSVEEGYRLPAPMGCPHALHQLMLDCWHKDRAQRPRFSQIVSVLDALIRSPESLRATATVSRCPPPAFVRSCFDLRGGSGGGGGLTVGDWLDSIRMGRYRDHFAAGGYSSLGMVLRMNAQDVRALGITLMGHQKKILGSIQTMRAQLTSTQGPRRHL
The conditions noted are these: at 1 µM.

Test [19] deals with T5, Ephrin type-A receptor 8 (Homo sapiens). The settings on record: at 10 µM.
Test [20] has as its target T6, Ephrin type-B receptor 1 (Homo sapiens) (UniProt P54762).
T6 sequence (whole entry): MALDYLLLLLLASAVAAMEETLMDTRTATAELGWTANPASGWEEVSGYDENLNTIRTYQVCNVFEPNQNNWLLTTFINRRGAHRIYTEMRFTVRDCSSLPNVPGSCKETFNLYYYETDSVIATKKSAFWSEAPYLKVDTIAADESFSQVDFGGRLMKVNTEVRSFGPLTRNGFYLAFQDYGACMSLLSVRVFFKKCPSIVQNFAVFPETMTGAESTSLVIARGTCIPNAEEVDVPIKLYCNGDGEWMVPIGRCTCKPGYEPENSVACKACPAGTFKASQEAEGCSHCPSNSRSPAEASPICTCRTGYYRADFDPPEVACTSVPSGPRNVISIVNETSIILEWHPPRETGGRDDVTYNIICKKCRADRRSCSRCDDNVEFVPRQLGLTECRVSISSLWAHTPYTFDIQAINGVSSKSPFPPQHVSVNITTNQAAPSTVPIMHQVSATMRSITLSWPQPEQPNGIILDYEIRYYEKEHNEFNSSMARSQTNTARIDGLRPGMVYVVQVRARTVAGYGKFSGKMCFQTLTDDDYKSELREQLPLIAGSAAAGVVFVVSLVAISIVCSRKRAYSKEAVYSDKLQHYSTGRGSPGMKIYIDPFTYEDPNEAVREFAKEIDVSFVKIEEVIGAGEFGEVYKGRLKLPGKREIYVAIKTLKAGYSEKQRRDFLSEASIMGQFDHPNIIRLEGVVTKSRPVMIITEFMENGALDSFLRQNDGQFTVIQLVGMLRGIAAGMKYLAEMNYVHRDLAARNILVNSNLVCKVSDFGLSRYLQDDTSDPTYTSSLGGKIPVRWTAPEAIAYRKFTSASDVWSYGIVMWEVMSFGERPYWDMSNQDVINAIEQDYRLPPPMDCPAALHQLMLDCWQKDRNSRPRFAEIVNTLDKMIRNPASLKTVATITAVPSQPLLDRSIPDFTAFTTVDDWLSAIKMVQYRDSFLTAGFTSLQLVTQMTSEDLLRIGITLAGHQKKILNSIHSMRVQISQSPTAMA
The conditions noted are these: at 1 µM.

Sequence of Ephrin type-A receptor 2 (Homo sapiens) (P29317 whole entry): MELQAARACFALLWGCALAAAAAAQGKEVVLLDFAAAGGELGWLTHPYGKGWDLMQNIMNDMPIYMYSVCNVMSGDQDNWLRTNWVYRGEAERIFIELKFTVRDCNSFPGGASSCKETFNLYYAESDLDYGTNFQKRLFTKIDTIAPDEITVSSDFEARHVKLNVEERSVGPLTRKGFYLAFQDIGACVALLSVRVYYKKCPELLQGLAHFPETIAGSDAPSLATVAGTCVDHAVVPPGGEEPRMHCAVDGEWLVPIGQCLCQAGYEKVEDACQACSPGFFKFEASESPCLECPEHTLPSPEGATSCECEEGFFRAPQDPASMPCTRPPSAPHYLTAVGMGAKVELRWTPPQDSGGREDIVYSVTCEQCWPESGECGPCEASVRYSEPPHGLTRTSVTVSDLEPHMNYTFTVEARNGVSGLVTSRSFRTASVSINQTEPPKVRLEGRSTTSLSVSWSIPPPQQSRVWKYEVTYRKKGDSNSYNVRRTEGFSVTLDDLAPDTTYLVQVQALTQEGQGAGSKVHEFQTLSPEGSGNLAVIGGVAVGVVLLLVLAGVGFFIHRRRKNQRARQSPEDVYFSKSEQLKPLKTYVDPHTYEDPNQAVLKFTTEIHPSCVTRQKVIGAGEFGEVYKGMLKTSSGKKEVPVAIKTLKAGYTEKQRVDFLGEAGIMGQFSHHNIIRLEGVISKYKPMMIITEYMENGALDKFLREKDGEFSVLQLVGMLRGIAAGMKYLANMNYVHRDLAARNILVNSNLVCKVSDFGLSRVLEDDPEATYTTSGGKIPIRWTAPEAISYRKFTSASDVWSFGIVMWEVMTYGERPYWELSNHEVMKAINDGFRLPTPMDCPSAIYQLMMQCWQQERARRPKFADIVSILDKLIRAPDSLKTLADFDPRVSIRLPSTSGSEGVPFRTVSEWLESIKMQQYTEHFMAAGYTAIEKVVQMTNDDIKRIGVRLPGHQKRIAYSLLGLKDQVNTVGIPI
Sequence of Ephrin type-A receptor 4 (Homo sapiens) (P54764 whole entry): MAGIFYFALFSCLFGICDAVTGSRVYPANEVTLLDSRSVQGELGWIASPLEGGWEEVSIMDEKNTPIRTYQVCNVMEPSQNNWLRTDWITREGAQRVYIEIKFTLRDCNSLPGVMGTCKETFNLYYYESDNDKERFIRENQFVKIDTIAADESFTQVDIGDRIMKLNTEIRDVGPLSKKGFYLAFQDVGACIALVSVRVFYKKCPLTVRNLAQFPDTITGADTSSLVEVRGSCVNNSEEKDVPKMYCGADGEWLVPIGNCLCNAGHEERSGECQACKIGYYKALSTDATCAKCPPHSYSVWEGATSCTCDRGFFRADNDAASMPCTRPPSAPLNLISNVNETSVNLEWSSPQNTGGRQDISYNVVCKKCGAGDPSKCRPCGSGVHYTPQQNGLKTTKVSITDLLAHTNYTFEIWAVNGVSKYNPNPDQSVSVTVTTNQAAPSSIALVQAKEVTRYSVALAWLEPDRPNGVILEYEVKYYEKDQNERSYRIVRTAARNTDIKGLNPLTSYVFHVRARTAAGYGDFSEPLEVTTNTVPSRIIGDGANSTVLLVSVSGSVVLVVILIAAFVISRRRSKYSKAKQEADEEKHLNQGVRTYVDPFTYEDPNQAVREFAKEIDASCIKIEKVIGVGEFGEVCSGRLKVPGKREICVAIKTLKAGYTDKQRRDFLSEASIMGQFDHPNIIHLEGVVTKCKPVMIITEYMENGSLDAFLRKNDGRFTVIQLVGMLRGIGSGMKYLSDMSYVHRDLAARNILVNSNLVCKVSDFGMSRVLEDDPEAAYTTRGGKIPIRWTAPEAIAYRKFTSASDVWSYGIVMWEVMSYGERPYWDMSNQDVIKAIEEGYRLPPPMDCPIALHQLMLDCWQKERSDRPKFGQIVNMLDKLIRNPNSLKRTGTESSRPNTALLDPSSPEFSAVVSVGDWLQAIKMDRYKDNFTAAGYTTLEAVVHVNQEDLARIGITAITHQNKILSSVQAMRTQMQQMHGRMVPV

Take `O=C1NC(=O)/C(=C\c2ccc3nccnc3c2)S1`: the residual activity (commonly the signal under treatment as a percentage of the control signal) in test [1] was 19%; in test [2] it was 7%; in test [3], -4%; in test [4] it was 100%; in test [5], 113%; in [6] it was 95%. In addition, the residual activity in [7] turned out to be 90%; in [8], 100%; in test [9], 111%; in test [10] it was 91%; in test [11] it was 87%; in test [12] it was 108%. The residual activity came out at 106% in test [13]; 132% in test [14]; 101% in test [15]; 97% in test [16]; 94% in test [17]; 88% in test [18]. In addition, the residual activity in [19] was determined as 94%; in test [20] it was 115%.
`O=C(Nc1cccc(Nc2nccc(Nc3cccc(C(F)(F)F)c3)n2)c1)C1CC1`: the residual activity in [1] is 10%; in test [2] it was 95%; in test [3], 96%; in test [4], 61%; in [5] it was 19%; in test [6], 22%. In addition, the residual activity in test [7] came out at 22%; in test [8] it was 79%; in [9], 19%; in test [10], 95%; in test [11], 47%; in [12], 102%. Moreover, the residual activity in [13] was determined as 92%; in [14], 99%; in [15], 80%; in [16], 81%; in test [17], 43%; in [18] it was 97%. The figures for the residual activity in test [19] and in test [20] were 67% and 62%, respectively.
With `COc1cc2ncnc(Nc3ccc(O)c(Br)c3)c2cc1OC`, the residual activity in [1] was 18%; in [2], 48%; in [3] it was 10%; in test [6], 35%; in test [7], 8%; in test [8], 90%. Moreover, the residual activity came to 30% in [9]; 79% in test [10]; 20% in [11]; 89% in test [12]; 41% in [13]; 74% in [14]. Also, the residual activity came out at 21% in [15]; 34% in [16]; 7% in test [17]; 70% in [18]; 28% in test [19]; 62% in test [20].
